# The whole screen tested about 310,000 compounds, of which about 14,000 (4.5%) showed an effect of 50% or more. The effect is printed as a negative number. The sample as a whole holds a higher share of strong results than the screen did.
# Target: human ether-à-go-go-related gene (hERG) potassium channel (human, UniProt Q12809)
# Assay: primary screen, population patch clamp on CHO cells stably expressing hERG; higher = less effect of the substance
# 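Further: peak tail current of the secondary pulse compared with the same well before compound.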
# Sequence of human ether-à-go-go-related gene (hERG) potassium channel (Q12809 whole entry, looked up): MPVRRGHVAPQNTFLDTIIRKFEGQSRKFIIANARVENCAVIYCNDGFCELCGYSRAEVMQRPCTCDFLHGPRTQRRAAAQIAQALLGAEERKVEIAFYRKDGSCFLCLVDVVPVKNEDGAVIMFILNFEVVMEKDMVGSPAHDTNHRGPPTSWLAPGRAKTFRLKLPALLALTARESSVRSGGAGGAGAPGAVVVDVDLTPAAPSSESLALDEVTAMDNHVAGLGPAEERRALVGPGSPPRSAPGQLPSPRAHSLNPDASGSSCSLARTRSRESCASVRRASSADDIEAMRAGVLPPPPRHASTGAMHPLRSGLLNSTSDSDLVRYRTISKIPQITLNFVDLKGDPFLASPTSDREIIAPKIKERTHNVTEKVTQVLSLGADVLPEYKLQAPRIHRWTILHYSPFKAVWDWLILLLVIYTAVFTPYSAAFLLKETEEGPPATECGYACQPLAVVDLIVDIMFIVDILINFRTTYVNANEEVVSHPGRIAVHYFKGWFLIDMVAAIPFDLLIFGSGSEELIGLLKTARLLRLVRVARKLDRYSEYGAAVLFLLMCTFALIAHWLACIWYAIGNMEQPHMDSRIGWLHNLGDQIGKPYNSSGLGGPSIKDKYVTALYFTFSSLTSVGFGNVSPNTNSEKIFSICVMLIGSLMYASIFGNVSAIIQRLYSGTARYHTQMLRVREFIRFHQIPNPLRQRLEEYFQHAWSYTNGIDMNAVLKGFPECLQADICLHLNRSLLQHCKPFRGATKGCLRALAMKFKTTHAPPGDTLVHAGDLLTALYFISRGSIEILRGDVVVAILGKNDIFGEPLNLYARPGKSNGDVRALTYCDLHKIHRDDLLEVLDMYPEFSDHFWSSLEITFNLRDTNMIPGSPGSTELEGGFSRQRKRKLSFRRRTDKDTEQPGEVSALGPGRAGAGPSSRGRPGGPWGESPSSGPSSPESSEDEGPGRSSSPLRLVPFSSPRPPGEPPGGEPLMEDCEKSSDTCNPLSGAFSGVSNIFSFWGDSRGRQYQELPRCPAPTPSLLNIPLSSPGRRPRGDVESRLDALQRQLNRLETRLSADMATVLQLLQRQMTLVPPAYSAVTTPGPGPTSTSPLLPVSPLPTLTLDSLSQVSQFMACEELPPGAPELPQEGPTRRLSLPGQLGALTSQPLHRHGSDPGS
row,Structure (SMILES),"hERG current change (%, negative = inhibition) at 10uM"
1,N#Cc1c(-c2ccccc2)nc(-c2cccnc2)[nH]c1=O,17.6%
2,CCOCCCN(C(=O)c1snc(C(N)=O)c1N)C(C(=O)NCCC(C)C)c1ccc(Cl)cc1 (stereo not shown),-68.1%
3,Cc1ccc(-c2csc(NC(=O)C3CC(=O)N(Cc4ccco4)C3)n2)cc1 (stereo not shown),-25.5%
4,CCC(Oc1ccccc1)C(=O)N1CCC(C(N)=O)CC1 (stereo not shown),15.8%
5,Cc1ccc(-n2nc(C)c(/C=N/NC(=O)c3cccs3)c2Cl)cc1,5.12%
6,O=C(CSc1nnc(NC2CCCCC2)s1)NC1CCS(=O)(=O)C1 (stereo not shown),-0.507%
7,N#Cc1nc(-c2cccc(Cl)c2)oc1N1CCC(C(N)=O)CC1,0.912%
8,O=C(CN1CCN(Cc2ccccc2)CC1)N/N=C\C=C/c1ccco1,-26.9%
9,CCOc1ccc(CCN2CN(CC)CNC2=S)cc1OCC,-0.457%
10,Cc1ccc(NC(=S)N(CCN(C)C)Cc2cccs2)cc1C,-46.7%
11,CC12CCC(C(=O)n3c1nc1ccccc13)C2(C)C (stereo not shown),-3.14%
12,Cc1cccn2c(=O)c3cc(C(=O)NCCCn4ccnc4)n(C)c3nc12,-11%
13,COc1cc(CN2CCN(C(=O)c3cccc4ccccc34)CC2)cc(OC)c1OC.O=C(O)C(=O)O,4.24%
14,O=C(CCCCCBr)N1CCC(CC2CC(c3cccc(Br)c3)=NO2)(C(=O)NCC2CCCCC2)CC1 (stereo not shown),-69%
15,O=S(=O)(NC(=S)NC1CCCCC1)c1ccc(Br)cc1,9.58%
16,CC(=O)Nc1ccc(S(=O)(=O)CCC(=O)O)cc1,17.5%
17,S=C(NCCN1CCOCC1)Nc1ccc(Cl)cc1,5.48%
18,O=C(CCCCn1c(=O)c2ccccc2n(Cc2ccc(F)cc2Cl)c1=O)NCc1ccco1,-5.07%
19,N/C(CS(=O)(=O)c1ccc(F)cc1)=N\O,11.8%
20,Cc1ccc(C)c(N2CCN(CC(=O)Nc3ccc([N+](=O)[O-])cc3C(=O)Nc3ccccc3F)CC2)c1,-18%

row,Structure (SMILES),"hERG current change (%, negative = inhibition) at 10uM"
1,C=CCNC(=O)c1ccc(C2SCC(=O)N2Cc2ccccc2)cc1 (stereo not shown),6.11%
2,CCc1c(C)[nH]c2c1C(=O)C(CN1CCOCC1)CC2.Cl (stereo not shown),-7.67%
3,Cc1c(NC(N)=O)c(=O)n(-c2ccccc2)n1C,3.79%
4,CCOCCCNC(=O)c1cc(-c2ccc(Br)s2)nc2ccccc12,15%
5,O=C(CCCN1C(=O)/C(=C/c2ccccc2)SC1=S)NCCCn1ccnc1,-59.9%
6,Cc1nc2ccccc2c(=O)n1/N=C/c1ccccn1,-3.77%
7,COc1ccc(CNS(=O)(=O)c2ccc(-c3ccc(=O)[nH]n3)s2)cc1OC,-29.5%
8,O=C(CCC(=O)c1ccc(F)cc1)Nc1cccc(C(F)(F)F)c1,7.22%
9,Cc1ccc(S(=O)(=O)N(CC(=O)NN=C2CCN(C)CC2)c2ccc(C(C)C)cc2)cc1,-21.3%
10,CC1c2ccccc2SC(CCCN(C)C)c2ccccc21.O=C(O)/C=C\C(=O)O (stereo not shown),-19.2%
11,Cc1c(Br)c([N+](=O)[O-])nn1CCCC(=O)N1CCN(c2ccccc2)CC1,-32.4%
12,CCc1ccc(N2CC(C(=O)Nc3ccc(C)c(S(=O)(=O)N4CCOCC4)c3)CC2=O)cc1 (stereo not shown),-34.6%
13,OCCC#Cc1ccc(CN2CCN(C3CCCCC3)C(CCO)C2)cc1 (stereo not shown),-0.113%
14,Cc1ccc(CN2CCN(Cc3ccc4cccc(F)c4n3)CC2CCO)cc1 (stereo not shown),-68.6%
15,O=C(Nc1ccncc1)C1CCN(S(=O)(=O)c2ccc(Cl)c(C(F)(F)F)c2)CC1,-69.9%
16,COc1ccc(NC(=O)N(CCO)Cc2cc3c(C)cc(C)cc3[nH]c2=O)cc1,-15.3%
17,COc1ccc(NC(=O)CCS(=O)(=O)c2ccc3c(c2)CCCN3C(C)=O)cc1,9.92%
18,Cc1cccc(NC(=O)C2CCN(C(=O)c3ccccc3C)CC2)n1,-17.6%
19,CC(C(=O)Nc1ccc(C#N)cc1)N(C)Cc1cccs1 (stereo not shown),-56.7%
20,C=CCn1c(COc2ccccc2)nnc1SC(C)C(=O)N/N=C/c1cc(Cl)ccc1O (stereo not shown),0.335%

row,Structure (SMILES),"hERG current change (%, negative = inhibition) at 10uM"
1,COc1ccc(N2CCN(C(=O)c3cc(C4CC4)nn3-c3ccccc3)CC2)cc1,-44.4%
2,CC(=O)Nc1ccc(S(=O)(=O)N2CCN(CCCOc3ccccc3Cl)CC2)cc1,-49.6%
3,Cl.N/C(=N\O)C1COc2ccccc2O1 (stereo not shown),16.4%
4,O=C1NC(=O)C(Nc2cccc3ccccc23)S1 (stereo not shown),7.89%
5,CC(=O)c1c(C)[nH]c(C(=O)CSc2nnc(-c3cccs3)n2Cc2ccccc2)c1C,-25.6%
6,O=C(Oc1ccc(N(C(=O)c2ccncc2)S(=O)(=O)c2cccs2)cc1)c1ccncc1,3.77%
7,COCCn1cnc2c(c1=O)c1nc3ccccc3nc1n2/N=C/c1ccco1,-7.29%
8,CCCCC(=O)N/N=C/c1c(O)n(CCc2ccccc2)c(=O)[nH]c1=O,18.3%
9,CCN1CCN(CCNC(=O)Cn2c(=O)c3cccn3c3ccc(F)cc32)CC1,-2.61%
10,C=CCn1c(SCC(=O)N2CCN(c3ccc(F)cc3)CC2)nnc1-c1cccs1,-68.9%
11,CCN(CC)CCCNC(=O)C1c2ccccc2C(=O)N(C)C1c1ccc(OC)cc1 (stereo not shown),6.8%
12,CCOC(=O)N1CCN(c2c(-c3ccc(C)cc3)c(=O)c2=O)CC1,-29.7%
13,CCC(/C=C1\Sc2ccc(OC)cc2N1CCO)=C\c1sc2ccc(OC)cc2[n+]1CCO.[Cl-],-72.9%
14,Cc1cc(Nc2cccc([N+](=O)[O-])c2)c2cccc(C)c2n1.Cl,-77.3%
15,CCOc1ccc(CN2CCN(Cc3cccn3-c3ncccn3)CC2CCO)cc1 (stereo not shown),-78.3%
16,O=S(=O)(c1ccc(NC(=S)N2CCN(c3ccc(O)cc3)CC2)cc1)N1CCOCC1,2.83%
17,COc1cccc(C(=O)N2CCN(C(=O)COc3ccc4ccccc4c3)CC2)c1,-47.4%
18,COc1ccccc1Oc1ccccc1[N+](=O)[O-],5.95%

# — paper PMC4336329 (PLoS ONE, 2015)
